MK inhibit = inhibitors of Streptococcus pneumoniae mevalonate kinase; inhibition, % at 10 µM; purified MK, PK/LDH-coupled NADH absorbance 340 nm; hit rate 0.48% among 65,000;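 active = ranked among the strongest by inhibition in the single 10 µM screen, a fixed top-ranked set picked for dose follow-up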
A340 absorber = compounds absorbing at 340 nm | 65,000 tested, under 10 active | fold change at 10 µM | compound absorbance at 340 nm, fold over control;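 active = at 10 µM dose, initial 340 nm absorbance at least 2 fold that of control wells; inactive = change under 2 fold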;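 note: initial absorbance extrapolated from kinetic A340 decline of NADH oxidation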
Autofluor 339 = intrinsic fluorescence of library compounds, ex339/em460 – biochemical, MLSMR library, data from DPM-DC assay, artefact control, profiling panel. compound autofluorescence, ex339/em460 nm, NADH buffer; hits give high values; 1 = no-compound wells, NADH background. fluorescence fold increase at 10 µM. hit rate 5.5% among 65,000;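 active = at 10 µM, mean starting fluorescence two-fold or more over control wells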;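 note: signal is the first read of a kinetic run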
Spn PMK inh = inhibitors of Streptococcus pneumoniae phosphomevalonate kinase; purified PMK, PK/LDH-coupled NADH absorbance 340 nm; inhibition, % at 10 µM; hit rate 0.49% among 65,000; AID 539;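 active = top-ranked compounds by inhibition in the single 10 µM screen, taking a fixed number of the strongest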;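 note: 0% = full reaction with DMSO carrier and 100% = background rate without enzyme reaction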
Spn DPM-DC inh = blocks S. pneumoniae diphosphomevalonate decarboxylase. hit rate 0.49% among 65,000. purified DPM-DC, PK/LDH coupled NADH fluorescence. calls only at 10 µM;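 active = the 320 compounds with the highest percent inhibition in the single-dose primary screen, excluding strongly autofluorescent ones, cut at about 32% in these data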;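 note: kinetic rate of NADH fluorescence loss reporting ADP formed by the decarboxylase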
NADH enzymes = inhibition of NAD/NADH coupling enzymes, library profiling; hit rate 0.02% among 65,000; coupled PK/LDH NADH assays, four targets; IC50, µM (doses to about 10 µM), inactives show top-dose inhibition;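 active = single-dose screening hits from any of four coupled enzyme assays that gave an IC50 when retested across doses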;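 note: the DPM-DC format reads NADH fluorescence rather than 340 nm absorbance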
* hit, by the source's call; i = inactive; . = no result given; + = active, no number. The list is not random: actives were taken first. Their share in the collection is about 6.3%.

SMILES	MK inhibit	A340 absorber	Autofluor 339	Spn PMK inh	Spn DPM-DC inh	NADH enzymes
CCCCCC(=O)Nc1ccc(S(=O)(=O)Nc2nccnc2OC)cc1	0	1.1	1.1	14	i	6%
Cc1ccc2nc3c(cc(C(N)=S)c(=N)n3CCCOC(C)C)c(=O)n2c1	11	1.1	1.5	10	i	8%
COc1cc(NC(=O)c2ccc(Br)o2)c(C(=O)O)cc1OC	8	1.1	0.98	7	i	6%
COc1ccccc1C(=O)NC(C)C(c1cccs1)N1CCOCC1 (configuration not stated)	0	1	0.87	12	i	10%
COc1cc(-c2nnc(SCC#CCO)o2)cc(OC)c1OC	6	1	1.1	9	i	5%
COc1ccc(NC(=O)c2oc3ccccc3c2NC(=O)c2ccco2)c(OC)c1	0	1.1	5.1*	9	.	5%
Cc1cccc(-n2cnc3c(c2=O)c2nc4ccccc4nc2n3Cc2ccco2)c1	11	1.1	3.2*	20	i	20%
COc1cccc(CNc2nc3nc(C)cc(C)n3n2)c1	6	1	2.6*	11	i	7%
O=C(NCc1ccco1)c1cc2nc(-c3ccc4c(c3)OCO4)cc(C(F)(F)F)n2n1	10	1	3.7*	16	.	13%
CCN1CCCC1Cn1cnc2c([nH]c3ccc(C)cc32)c1=O (configuration not stated)	9	1	2.3*	2	.	6%
CCCc1nnc(NC(=O)CCC(=O)Nc2ccc(F)cc2)s1	12	0.99	1.1	13	i	8%
Cc1ccc(S(=O)(=O)N2CCOCC2)cc1C(=O)N1CCOCC1	2	1	1	4	i	6%
CCOc1ccc(-c2nc(C#N)c(NCC(C)C)o2)cc1	0	1	2.4*	9	.	5%
O=C1Nc2ccc(NS(=O)(=O)c3cccs3)c3cccc1c23	2	1	1.1	8	i	3%
Cc1cc(=O)n2[nH]c(-c3ccccc3Cl)cc2n1	0	0.98	1.1	25*	i	8%
CCc1ccc2[nH]c(=O)c(CN(CCCN3CCOCC3)C(=O)Nc3ccccc3)cc2c1	5	1	1.4	11	i	5%
CCN(CC)S(=O)(=O)c1ccc(NC(=O)c2cccc3c2C(=O)N(CCOC)C3)cc1	10	0.98	1.3	18	+	9%
CCOc1ccc2nc3ccc4[nH]onc4c3c2c1	2	1	2.3*	0	.	1%
Cc1ccc(-c2nnc3ccc(SCC(=O)N4CCCCC4)nn23)cc1	6	0.98	1.2	14	i	7%
CCOC(=O)C1CCN(Cc2cn[nH]c2-c2ccc(C)cc2)CC1	3	1	1.1	8	i	4%
COc1ccc(NC(=O)C(c2ccc(OC)cc2)N(C)C(=O)CNC(C)=O)cc1 (configuration not stated)	5	0.97	1.1	3	i	3%
CN1C(=O)c2ccccc2N(C)C1c1ccc2c(c1)OCO2 (configuration not stated)	8	0.98	3.9*	7	.	8%
C=CCOc1nc(N2CCCC2)nc(N2CCCC2)n1	0	0.99	1	19	i	4%
CCOC(=O)N1CCC(NC(=O)c2cc(C(=O)NC3CCCC3)ccc2CO)CC1	4	0.98	1	9	i	2%
O=c1c2c([nH]c3ccccc13)C(=C1CCCC1)CC2	0	1.1	2.1*	0	.	0%
SMILES	MK inhibit	A340 absorber	Autofluor 339	Spn PMK inh	Spn DPM-DC inh	NADH enzymes
CCOc1ccc2[nH]c(=O)c(CN(Cc3ccc(F)cc3)C(=O)c3ccco3)cc2c1	6	1	1.7	1	i	8%
CCN(CC)C(=O)C1CCN(Cc2ccc(Br)cc2)CC1	0	1.1	2.7*	6	i	8%
COC(=O)Cn1c(=NC(=O)CSCC(=O)NC2CCCCC2)sc2cc(OC)ccc21	7	1.2	2.1*	5	.	6%
O=C(Nc1cccc(Cl)c1)c1cnn2cccnc12	13	1.1	1.1	5	i	7%
C[C@@H]1CCC[C@H](C)N1NC(=O)c1ccc(Cl)c(S(N)(=O)=O)c1	6	0.98	1	11	i	2%
Cn1c(=O)cc(SCC(=O)NCCN2CCN(c3ccccc3F)CC2)c2cc(Cl)ccc21	3	1	1.2	13	i	6%
CCOC(=O)c1c(CC(C)C)csc1NC=O	0	1	0.56	0	+	14%
Cc1cccn2c(=O)c3cc(C#N)c(=N)n(Cc4cccnc4)c3nc12	10	1	1.2	0	i	9%
CCOc1ccc(Nc2oc(-c3ccco3)nc2C#N)cc1	9	1.1	1.3	0	i	3%
O=C(c1ccco1)N1CCN(c2nc3ccccc3n3nnnc23)CC1	0	1.1	1.6	18	i	6%
CCn1cc(C(=O)NCc2ccc3c(c2)OCO3)c(=O)c2cc(F)c(N3CCN(C)CC3)cc21	7	1.1	2.2*	2	i	11%
COCCCNC(=O)C1C2C=CC3(CN(Cc4ccc(C)cc4)C(=O)C13)O2 (configuration not stated)	0	1	0.85	25*	i	12%
CCOC(=O)CNC(=O)c1sc2nc(C)cc(C)c2c1N	10	1.1	3.9*	16	.	13%
O=C(CS(=O)CC(=O)N(CC(=O)NC1CCCC1)C1CCCCC1)Nc1ccc(F)cc1 (configuration not stated)	0	1	1	14	i	6%
Cc1cccc(S(=O)(=O)Nc2nc3ccccc3nc2NCc2ccco2)c1	0	1.1	1.7	15	i	8%
Cc1nn(-c2ccccc2)c2sc(C(=O)OCn3nnc4ccccc4c3=O)cc12	0	1	1.1	3	i	1%
COc1cccc(C(=O)Nc2ccc3nc(N4CCN(c5ncccn5)CC4)cc(C)c3c2)c1OC	10	1	1.4	0	i	5%
Cc1ccc(OCc2nc(C#N)c(NCCCn3ccnc3)o2)cc1	7	0.99	0.96	16	i	9%
COc1ccccc1-c1nnc(SCC(=O)OC(C)C)o1	10	1	1.1	5	i	5%
CCC(O)CNc1nc(SC)nc2sc3c(c12)CCN(C)C3 (configuration not stated)	10	1	2.2*	0	.	5%
O=C(O)CCc1nn2cc(-c3ccccc3)nc2[nH]c1=O	3	1.1	2.4*	4	.	4%
FC(F)(F)c1nnc2ccc(-n3ccnc3)nn12	5	1.1	1	0	i	2%
Cc1cnc(SCCc2ccncc2)nc1C	16	1.1	1.1	3	+	6%
N#Cc1cc2c(=O)n3ccccc3nc2n(Cc2cccnc2)c1=O	7	1.1	3.8*	9	.	8%

Bioassay records as filed in PubChem.
